# Screening data as filed in PubChem.
# a7 integrin act – integrin-mediated muscular dystrophy alleviation activation. alpha7betagal myoblasts, beta-gal FDG fluorescence, 48 h. Potency, µM (top dose mostly 38.3 µM), actives largely listed as activators. 350,000 tested, 0.064% active; also: nearly all actives have a fitted effect of over 60% in size
#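 alpha7betagal+/- myoblasts (passage 13, 250/well) treated 48 h at 37C with compounds at 1:260 dilution of DMSO stock. Lysed, then beta-galactosidase activity read as FDG fluorescence (ex 480/em 540) after 30 min, with pre-read for autofluorescence.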
# DRD3 agonist – D3 dopamine receptor (human) agonism. 410,000 tested, 0.58% active. D3R DiscoveRx beta-arrestin cells, luminescence, 90 min. max activation, %; in the data active = max activation above about 30%
#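 Cells at 1500/well, incubated overnight, then treated with pinned compounds (dopamine as control) for 90 min at 37 degrees C. DiscoveRx reagent added for 30 - 60 minutes at room temperature; luminescence read.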
# DRD3 antagonist – antagonists of human D3 dopamine receptor; AID 652054; 360,000 tested, 2.5% active; max response, negative = inhibition, %; D3R cells, DiscoveRx beta-arrestin luminescence, antagonist mode; hits give low values; P35462; in the data active = max response below about -50%; inconclusive = no clear call, values can overlap the other calls
#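 Cells plated overnight at 1500 cells/well, then exposed to library compounds with dopamine controls for 90 minutes at 37 degrees C. DiscoveRx reagent added for 30–60 minutes at room temperature; luminescence read, quantitative HTS format.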
# IDH1 R132H inh – human IDH1 R132H inhibition; O75874; IDH1-R132H enzyme, NADPH consumption, diaphorase/resazurin fluorescence; Potency, µM (series often up to 76.6 µM), hits mostly inhibitors; 390,000 tested, 0.093% active; AID 602179; also: nearly all actives have a fitted effect of over 65% in size
# Target sequence (O75874 whole entry R132H, stated change not applied): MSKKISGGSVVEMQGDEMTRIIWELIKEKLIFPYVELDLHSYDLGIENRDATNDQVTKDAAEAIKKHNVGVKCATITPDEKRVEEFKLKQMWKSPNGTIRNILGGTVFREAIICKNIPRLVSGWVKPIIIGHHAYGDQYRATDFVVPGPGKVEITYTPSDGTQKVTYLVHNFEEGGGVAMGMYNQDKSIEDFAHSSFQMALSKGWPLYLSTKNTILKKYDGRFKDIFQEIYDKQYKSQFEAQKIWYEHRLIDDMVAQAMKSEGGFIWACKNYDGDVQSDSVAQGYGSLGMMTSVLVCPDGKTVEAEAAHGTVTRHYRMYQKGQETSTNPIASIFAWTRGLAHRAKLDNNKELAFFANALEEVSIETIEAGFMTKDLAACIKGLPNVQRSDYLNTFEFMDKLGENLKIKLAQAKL
#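 IDH1-R132H (0.5 ug/mL dispensed) in pH 7.5 Tris buffer was preincubated 30 min with compound, then given a substrate mix of 0.016 mM NADPH and 2 mM alpha-KG for 80 min at room temperature; remaining NADPH was read by diaphorase/resazurin fluorescence.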
# B2AR arrestin – recruits beta-arrestin to the human beta2-adrenergic receptor | P07550 | beta-arrestin recruitment to beta2AR, cell-based reporter | Potency, µM (highest dose often 46.1 µM), hits mostly activators | 330,000 tested, 0.02% active | AID 492947; also: nearly all actives have a fitted effect of over 65% in size
# A number is an active result; i = inactive; ? = inconclusive; nt = no result given; ! = repeats disagree; [ ] = dose if it differs, or a comment. Hits are enriched below; roughly 2.9% of the tested compounds scored in any of these assays. Unless noted, calls follow the shape of the dose curve; as a rule, active = well fitted curve in the direction sought with a large enough effect; inconclusive = small, poorly fitted or top-dose-only effect, or another doubt; inactive = no such curve, though single readings can be large; an effect the other way counts as inactive or inconclusive.
SMILES,a7 integrin act,DRD3 agonist,DRD3 antagonist,IDH1 R132H inh,B2AR arrestin
CCOc1ccc(NC(=O)c2ccc(NC(=S)NC3CC3)cc2)cc1,i,i,i,i,i
COc1ccc(CCNC(=O)CCc2c(C)nc3cc(-c4ccccc4)nn3c2C)cc1OC,nt,i,nt,i,nt
CCC(C)(C)NC(=O)C(c1ccc(C)cc1)N(Cc1ccco1)C(=O)Cn1nnc2ccccc21 (configuration not stated),i,i,i,i,i
Cc1[nH]n2c(=O)cc(-c3ccc([N+](=O)[O-])cc3)nc2c1-c1ccccc1,i,i,-81,i,nt
COc1ccc(NC(=O)CN2CCC(n3c(C)nc4cc(F)ccc43)CC2)c(OC)c1,i,132,i,i,i
COc1ccc(-c2onc(C)c2C)cc1S(=O)(=O)N1CCN(c2ccc(Cl)cc2)CC1,nt,i,nt,i,nt
COc1cccc(CNc2ccc(N3CCC(C)CC3)cc2)c1OC,i,i,-64,i,i
COC(=O)c1cccc(C(=O)Oc2cccc(Br)c2)n1,i,i,i,i,i
CSc1nnc(NC(=O)c2nc(S(=O)(=O)Cc3ccccc3F)ncc2Cl)s1,i,i,i,i,i
Cc1nn(S(=O)(=O)c2ccccc2)c(C)c1Sc1ccc([N+](=O)[O-])cc1,i,i,-80.1,i,i
COc1ccc([N+](=O)[O-])cc1NC(=O)C(C)c1ccccc1 (configuration not stated),i,i,i,i,i
O=C(NCCN1C(=O)S/C(=C\c2ccc(Cl)c([N+](=O)[O-])c2)C1=O)C1=COCCO1,i,i,-55.2,i,i
CN(C)S(=O)(=O)c1cccc(NC(=O)CSc2ncnc3ccccc23)c1,i,65,i,i,i
CC(=O)c1cc(C#N)c(Oc2ccc(Cl)cc2Cl)nc1C,i,i,-56,i,nt
CCCc1cc(N2CCCC(C(=O)Nc3c(OC)cccc3OC)C2)n2ncnc2n1 (configuration not stated),i,31,i,i,i
Cc1cccc(N=C2NC(=O)/C(=C3/C(=O)N(C)c4ccccc43)S2)c1C,i,i,-93,i,i
CCc1ccc(C(=O)Cn2ncc(Cl)c(Cl)c2=O)cc1,i,i,i,i,i
Cc1ccc(C(c2cc(Cl)c3cccnc3c2O)N2CCN(C)CC2)cc1 (configuration not stated),i,i,-117.7,i,i
CC(C)N(CCC(=O)c1ccc2ccccc2c1)Cc1ccccc1,nt,i,-131.6,i,i
O=C(CSc1nnc(CNC(=O)c2cccs2)o1)NCC1CCCO1 (configuration not stated),i,i,i,i,i
O=C(Nc1ccc(S(=O)(=O)Nc2nccs2)cc1)c1ccc(F)cc1,i,i,i,i,i
CCC(C)(C)NC(=O)c1ccc2c(c1)N(CC(=O)NC1CCCC1)C(=O)C(C)(C)O2,i,i,-62,i,i
O=c1c2c(n3cnnc3n1-c1ccccc1)-c1ccccc1CC21CCCC1,i,i,i,i,i
COc1cc(NS(=O)(=O)c2ccc(C)cc2)c2ncccc2c1,i,i,-55,i,i
C=C1CSc2nc3ccccc3c(=O)n21,i,i,-55.4,i,nt
SMILES,a7 integrin act,DRD3 agonist,DRD3 antagonist,IDH1 R132H inh,B2AR arrestin
CCN(c1ccccc1)S(=O)(=O)c1cccc(C(=O)NCC(c2cccs2)N(C)C)c1 (configuration not stated),i,i,-56,i,i
CC(C)[C@H](NC(=O)c1ccccc1Cl)C(=O)Nc1ccc(S(=O)(=O)Nc2nccs2)cc1,i,i,i,?,i
O=C1C(Cc2ccccc2)Nc2ncnc(N3CCOCC3)c2N1Cc1ccc(Cl)cc1 (configuration not stated),i,i,-101.7!,i,i
CCC(C(=O)Nc1c(C)cccc1C)n1c(-c2ccc(-c3ccccc3)cc2)nc2ccccc21 (configuration not stated),nt,71,i,nt,nt
C[N+]1(C)[C@@H]2CC(OC(=O)C(O)(c3cccs3)c3cccs3)C[C@H]1[C@@H]1O[C@@H]12 (some centres not stated),nt,i,nt,nt,nt
CCc1ccc2[nH]c3nc(SCC(=O)NNC(=O)c4ccc(C(C)(C)C)cc4)nnc3c2c1,i,39.4,i,i,i
Brc1ccc(CNCCCSc2nnnn2-c2ccccc2)cc1,nt,i,nt,nt,nt
Cc1cc(C)cc(NC(=S)N(CCCN2CCN(C)CC2)Cc2cccs2)c1,i,i,i,i,i
COc1cc([N+](=O)[O-])cc(/C=N/NC(=O)C(O)(c2ccccc2)c2ccccc2)c1O,?,i,-54.7,i,i
CCOC(=O)N1CCc2c(sc3c2c(=O)n(-c2ccc(Cl)cc2)c(=O)n3CC(C)C)C1,nt,i,nt,i,nt
CCOC(=O)c1ccccc1NC(=O)N1CCOc2ccc(Cl)cc21,nt,i,nt,i,nt
CNCCOc1ccccc1C(C)(C)C,i,i,-54,i,i
Cc1oc2ncn(C)c(=O)c2c1C(=O)N(C)c1ccccc1F,nt,i,nt,i,nt
CCOc1ccccc1C(=O)NCc1ccc2c(c1)CCN2C(=O)c1ccccc1,nt,i,nt,i,nt
CCCn1c(CCC(=O)Nc2cc(C(=O)OC)cc(C(=O)OC)c2)nc2cccnc21,nt,i,nt,i,nt
COC(=O)c1ccc(CN2CCCC(C(=O)c3cc(F)ccc3OC)C2)cc1 (configuration not stated),i,i,-95,i,i
COc1cccc(NC(=O)Cn2c(=O)c3cccn3c3ccc(F)cc32)c1,nt,i,nt,i,nt
CN(C)C(CNC(=O)Nc1cccc(Cl)c1)c1cccnc1 (configuration not stated),i,i,-52,i,i
CCC1Nc2ncnc(N3CCCCC3)c2N(Cc2ccccc2)C1=O (configuration not stated),i,i,i,i,i
O=P(O)(O)C(O)(Cc1cnc2ccccn12)P(=O)(O)O,nt,i,nt,nt,nt
O=C(c1cccc(S(=O)(=O)Nc2ccccc2Cl)c1)N1CCC1,i,i,-59,i,i
CN1CCN(C2Cc3cc(F)ccc3Sc3ccc(Cl)cc32)CC1 (configuration not stated),i,i,-120,i,nt
Cc1ccc(S(=O)(=O)CCC(=O)c2ccc(O)cc2O)cc1,i,i,-59,i,i
COC(=O)c1[nH]c2cc(OC)ccc2c1NC(=O)CCN1CCN(Cc2ccc3c(c2)OCO3)CC1,i,i,-80.6,i,i
COc1cccc(CCNC(=O)CCCC(=O)c2ccccc2)c1,i,i,i,i,i
COc1ccc(CCC(=O)Nc2ccc(-c3noc(-c4ccc(OC)c(OC)c4)n3)cc2)cc1,i,i,i,i,i
COCCNC(=O)CSc1ccc(Cl)cc1,i,i,i,i,i
Cc1ccnc2c1ccc1cccnc12,i,i,-95,i,i
COc1ccc(-n2nnc(C(=O)Nc3ccccc3F)c2N)cc1,nt,i,nt,i,nt
Cc1ccc(Nc2nc(N)nc(CN3CCc4ccccc4C3)n2)cc1,i,i,-64.3,i,i
